Measured values: PubChem BioAssay
For some of these results: Entries with a potency or affinity are not part of this list. Active and inactive are the calls of the source.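 Rule for the calls, unless noted: active = calcium signal cut by more than 3 SD below the full-agonist control yet still positive, in both repeats and the earlier primary screen; inactive = the rest.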

How the values were obtained:
[1] = test system: TRPC4 beta (transient receptor potential cation channel C4), mouse; test: activators of mouse TRPC4 channel, confirmation, cell-based, Fluo4 calcium, HEK293 TRPC4beta/mu-opioid, duplicates, 10 µM (AID 2426;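 active = fluorescence ratio normalized to control raised more than 50% in primary screen plus both repeat runs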); settings: Fluo4 calcium fluorescence, at 10 µM; active compounds read high
[2] = test system: transient receptor potential cation channel C4 beta (TRPC4), mouse; test: activators of mouse TRPC4 channel, confirmation, cell-based, second round, Fluo4, HEK293 TRPC4beta/mu-opioid, 1 µM (AID 2461;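 active = primary screen active and over 50% activation in each of two duplicate runs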); settings: Fluo4 calcium fluorescence, at 1 µM; active compounds read high
[3] = test system: TRPC4 (transient receptor potential cation channel C4 beta), mouse; test: positive allosteric modulators of mouse TRPC4, confirmation, cell-based, second round, Fluo-4, HEK293 TRPC4beta/mu-opioid, 1 µM (AID 2554;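 active = primary screen hit whose fluorescence ratio, in both repeats, exceeds the weak agonist control mean by 3 SD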); settings: DAMGO EC20, Fluo-4 calcium flux, at 1 µM; active compounds read high
[4] = test system: TRPC4 beta (transient receptor potential cation channel C4), mouse; test: positive allosteric modulators of mouse TRPC4, confirmation, cell-based, Fluo-4, HEK293 TRPC4beta/mu-opioid (AID 2555;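 active = primary screen hit whose calcium fluorescence ratio, in both repeats, exceeds the weak agonist control mean by 3 SD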); settings: DAMGO EC20, Fluo-4 calcium flux, at 10 µM; active compounds read high
[5] = biological target: Short transient receptor potential channel 4 (Mus musculus) (UniProt Q9QUQ5); test: inhibitors of mouse TRPC4 channel, confirmation, cell-based, Fluo4, HEK293 TRPC4beta/mu-opioid (AID 2636); settings: DAMGO, Fluo4 calcium flux, at 10 µM; active compounds read high
Sequence of Short transient receptor potential channel 4 (Mus musculus) (Q9QUQ5 whole entry, looked up): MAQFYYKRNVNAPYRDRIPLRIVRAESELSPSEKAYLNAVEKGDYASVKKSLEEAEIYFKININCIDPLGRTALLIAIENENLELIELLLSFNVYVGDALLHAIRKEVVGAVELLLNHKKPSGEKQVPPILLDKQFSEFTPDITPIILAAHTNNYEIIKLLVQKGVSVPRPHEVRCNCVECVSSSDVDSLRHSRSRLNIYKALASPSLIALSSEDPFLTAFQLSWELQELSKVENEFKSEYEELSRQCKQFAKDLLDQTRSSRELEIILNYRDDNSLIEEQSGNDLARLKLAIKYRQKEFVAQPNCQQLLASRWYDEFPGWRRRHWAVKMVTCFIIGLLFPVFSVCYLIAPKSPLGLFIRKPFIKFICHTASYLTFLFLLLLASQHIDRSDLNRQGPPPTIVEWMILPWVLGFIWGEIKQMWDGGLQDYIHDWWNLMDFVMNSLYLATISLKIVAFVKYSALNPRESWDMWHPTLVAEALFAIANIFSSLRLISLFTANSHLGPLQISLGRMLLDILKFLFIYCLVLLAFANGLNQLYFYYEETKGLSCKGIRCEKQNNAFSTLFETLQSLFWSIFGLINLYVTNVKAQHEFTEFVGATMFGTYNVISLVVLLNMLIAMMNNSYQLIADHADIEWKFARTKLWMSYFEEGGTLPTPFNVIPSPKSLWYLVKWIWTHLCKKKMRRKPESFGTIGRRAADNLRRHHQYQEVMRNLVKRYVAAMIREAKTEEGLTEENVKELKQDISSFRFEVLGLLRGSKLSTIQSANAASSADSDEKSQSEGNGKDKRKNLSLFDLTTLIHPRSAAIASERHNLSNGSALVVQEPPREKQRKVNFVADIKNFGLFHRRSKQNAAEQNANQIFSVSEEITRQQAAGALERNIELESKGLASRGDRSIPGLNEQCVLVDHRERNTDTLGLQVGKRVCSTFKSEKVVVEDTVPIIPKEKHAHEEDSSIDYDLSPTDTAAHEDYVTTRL

[6] = biological target: Short transient receptor potential channel 4 (Mus musculus) (UniProt Q9QUQ5); test: inhibitors of mouse TRPC4 channel, confirmation, cell-based, second round, Fluo4, HEK293 TRPC4beta/mu-opioid, 1 µM (AID 2637;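 active = calcium signal ratio cut to more than 3 SD under the fully stimulated control mean yet still positive, in both repeats and the primary screen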;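 for inhibition: percent of integrated ratio relative to wells lacking test compound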); settings: Fluo4 calcium flux, DAMGO, at 1 µM; active compounds read high
[7] = biological target: Short transient receptor potential channel 4 (Mus musculus) (UniProt Q9QUQ5); test: mouse TRPC4 channel activators, dose response, cell-based, HEK293 TRPC4/mu-opioid, Fluo-4 calcium (AID 434937;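 active = primary screen activator hit with a dose response curve and TRPC4 channel activation at any tested dose; inactive = no activation, no dose response, or not a primary hit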)
[8] = biological target: Short transient receptor potential channel 4 (Mus musculus) (UniProt Q9QUQ5); test: TRPC4 positive allosteric modulators, dose response, cell-based, HEK293 TRPC4/mu-opioid, Fluo-4 calcium, EC20 DAMGO (AID 434941;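 active = earlier screen potentiator hit that boosts the TRPC4 ion channel at some dose, with a dose response; inactive = no potentiation, no dose response, or not a prior hit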;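 note: calcium entry triggered by an EC20 dose of DAMGO at the co-expressed mu-opioid receptor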)
[9] = biological target: Short transient receptor potential channel 6 (Mus musculus) (UniProt Q61143); test: inhibition of mouse TRPC6 channel, confirmation, selectivity assay for TRPC4 inhibitor project, cell-based, HEK293, membrane potential dye, duplicate (AID 434948;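 active = active in primary screen and both duplicates, each dropping signal beyond three positive-control SD with fluorescence still positive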); settings: HEK293 TRPC6, membrane potential dye fluorescence, at 10 µM, stimulated with maximal-effect acetylcholine; active compounds read high
Sequence of Short transient receptor potential channel 6 (Mus musculus) (Q61143 whole entry, looked up): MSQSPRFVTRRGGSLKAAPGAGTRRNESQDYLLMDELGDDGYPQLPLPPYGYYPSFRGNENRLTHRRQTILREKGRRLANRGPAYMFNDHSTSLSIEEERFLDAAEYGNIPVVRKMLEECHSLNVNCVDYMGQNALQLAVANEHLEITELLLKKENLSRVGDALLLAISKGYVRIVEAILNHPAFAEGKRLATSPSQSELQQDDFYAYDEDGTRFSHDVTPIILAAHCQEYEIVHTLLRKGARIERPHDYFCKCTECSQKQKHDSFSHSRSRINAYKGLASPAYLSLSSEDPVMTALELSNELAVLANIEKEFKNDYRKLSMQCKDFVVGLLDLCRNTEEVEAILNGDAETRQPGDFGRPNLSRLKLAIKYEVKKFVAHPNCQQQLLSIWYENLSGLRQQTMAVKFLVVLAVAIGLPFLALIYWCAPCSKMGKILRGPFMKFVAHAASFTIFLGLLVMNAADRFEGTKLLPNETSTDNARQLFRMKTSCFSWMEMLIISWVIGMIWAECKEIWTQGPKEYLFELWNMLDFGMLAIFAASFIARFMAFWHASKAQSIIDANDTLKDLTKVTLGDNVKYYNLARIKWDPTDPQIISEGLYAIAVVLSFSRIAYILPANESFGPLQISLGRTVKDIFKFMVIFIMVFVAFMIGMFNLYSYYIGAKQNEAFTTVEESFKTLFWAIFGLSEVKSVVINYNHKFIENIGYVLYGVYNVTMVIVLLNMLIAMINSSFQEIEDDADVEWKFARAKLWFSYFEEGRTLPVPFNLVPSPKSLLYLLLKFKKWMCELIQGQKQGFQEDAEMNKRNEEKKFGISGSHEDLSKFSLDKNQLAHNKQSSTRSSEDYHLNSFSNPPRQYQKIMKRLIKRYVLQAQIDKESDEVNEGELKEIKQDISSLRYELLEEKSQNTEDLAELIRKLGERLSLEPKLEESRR

[10] = biological target: Short transient receptor potential channel 6 (Mus musculus) (UniProt Q61143); test: activation of mouse TRPC6 channel, confirmation, selectivity assay for TRPC4 activator project, cell-based, HEK293, membrane potential dye, duplicate (AID 434950;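 active = membrane potential signal rise above negative control mean plus 3 SD in both duplicates, also active in the earlier TRPC4 screen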;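 for activation: 0% = buffer only wells and 100% = acetylcholine maximal-effect wells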); settings: HEK293 TRPC6, membrane potential fluorescence, at 10 µM; active compounds read high
[11] = biological target: Short transient receptor potential channel 6 (Mus musculus) (UniProt Q61143); test: TRPC6 potentiation by TRPC4 potentiator hits, confirmation, selectivity assay for TRPC4 potentiator project, HEK293 cells, membrane potential dye, duplicate (AID 434952;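 active = compound raising the membrane signal above positive-control mean plus 3 SD in both repeats, and a primary screen hit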); settings: HEK293 TRPC6, membrane potential dye fluorescence, at 10 µM, maximal acetylcholine added after compound; active compounds read high
[12] = biological target: Short transient receptor potential channel 4 (Mus musculus) (UniProt Q9QUQ5); test: calcium flux activators in TRPC4/5HT1a cells, counter-screen for TRPC4 activator project, cell-based, second counter screen, HEK293 TRPC4/5HT1a, Fluo-4 (AID 434977;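 active = calcium signal rise above buffer-control mean plus 5 SD in both duplicates, and also a hit in the primary screen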); settings: Fluo-4 calcium flux, at 10 µM; active compounds read high
[13] = calcium flux inhibitors in TRPC4/5HT1a cells, confirmation, counter-screen for TRPC4 inhibitor project, cell-based, second counter screen, HEK293 TRPC4/5HT1a, Fluo-4 (AID 434978;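 active = primary screen active whose calcium signal fell more than 3 SD beyond the full-serotonin control mean in both duplicate plates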;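 for outcome: serotonin given first at submaximal then at maximal dose after compound preincubation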); settings: Fluo-4 calcium flux, at 10 µM, serotonin added to trigger calcium flux; active compounds read high
[14] = test system: TRPC4 (mouse), co-expressed with 5HT1a in HEK293; test: calcium flux potentiators in TRPC4/5HT1a cells, confirmation, counter-screen for TRPC4 potentiator project, cell-based, second counter screen, HEK293 TRPC4/5HT1a, Fluo-4 (AID 434979;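 active = signal rise over 3 SD above mean of control wells given weak agonist, in both repeats and first screen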); settings: Fluo-4 calcium flux, at 10 µM, serotonin added at its EC20 dose; active compounds read high
[15] = calcium flux activation in mu-opioid HEK293 cells, confirmation, counter-screen for TRPC4 activator project, cell-based, HEK293 mu-opioid receptor line (AID 449723;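 active = hit in primary screen, with calcium signal over 5 SD above buffer well mean in both duplicates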;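 note: counter screen cells carry the mu-opioid receptor alone and lack TRPC4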); settings: Fluo-4 calcium fluorescence, at 10 µM; active compounds read high
[16] = calcium flux enhancement in mu-opioid HEK293 cells, confirmation, counter-screen for TRPC4 allosteric potentiator project, cell-based, HEK293 mu-opioid receptor line (AID 449724;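 active = calcium signal rise more than 3 SD above the low-dose agonist control mean, in both duplicate plates and the primary screen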); settings: Fluo-4 calcium flux, at 10 µM, compound added before EC20 DAMGO stimulus; active compounds read high

OCC1(Cc2ccc(Cl)cc2)CCN(Cc2ccccc2F)CC1
inactive: outcome [1] | outcome [2] | outcome [3] | outcome [4] | outcome [7] | outcome [8] | outcome [9] | outcome [10] | outcome [11] | outcome [12] | outcome [14] | outcome [15] | outcome [16]
active: inhibition [5] 89% | inhibition [6] 38% | inhibition [13] 27.9%

C=CCN(CC(O)c1cccc([N+](=O)[O-])c1)C(C)CCc1ccccc1 (stereo unspecified)
active: inhibition [5] 79% | inhibition [13] 25.6%
inactive: outcome [1] | outcome [2] | outcome [3] | outcome [4] | outcome [6] | outcome [7] | outcome [8] | outcome [9] | outcome [10] | outcome [11] | outcome [12] | outcome [14] | outcome [15] | outcome [16]

CC(C)(C)NCc1ccccc1OCc1cccs1
active: inhibition [5] 95% | inhibition [6] 45% | inhibition [9] 15% | inhibition [13] 17.5%
inactive: outcome [1] | outcome [2] | outcome [3] | outcome [4] | outcome [7] | outcome [8] | outcome [10] | outcome [11] | outcome [12] | outcome [14] | outcome [15] | outcome [16]

Cc1cccc2nc(CSc3ccc(Cl)cc3)cn12
inactive: outcome [1] | outcome [2] | outcome [3] | outcome [4] | outcome [7] | outcome [8] | outcome [9] | outcome [10] | outcome [11] | outcome [12] | outcome [14] | outcome [15] | outcome [16]
active: inhibition [5] 90% | inhibition [6] 52% | inhibition [13] 21.9%

CC1(C)CC2CC(C)(CN2C(=O)c2cc(-c3ccc(O)cc3)on2)C1 (stereo unspecified)
active: inhibition [5] 81% | inhibition [13] 31.1%
inactive: outcome [1] | outcome [2] | outcome [3] | outcome [4] | outcome [6] | outcome [7] | outcome [8] | outcome [9] | outcome [10] | outcome [11] | outcome [12] | outcome [14] | outcome [15] | outcome [16]

COc1cc(/C=C2\SC(=S)N(NS(=O)(=O)c3ccc(C)cc3)C2=O)cc(OC)c1OC
active: inhibition [5] 95% | inhibition [13] 34.5%
inactive: outcome [1] | outcome [2] | outcome [3] | outcome [4] | outcome [6] | outcome [7] | outcome [8] | outcome [9] | outcome [10] | outcome [11] | outcome [12] | outcome [14] | outcome [15] | outcome [16]

O=C(NCCCN1CCOCC1)c1ccc(NC(=O)C2COc3ccccc3O2)cc1 (stereo unspecified)
inactive: outcome [1] | outcome [2] | outcome [3] | outcome [4] | outcome [5] | outcome [6] | outcome [7] | outcome [8] | outcome [9] | outcome [11] | outcome [12] | outcome [13] | outcome [14] | outcome [15] | outcome [16]
active: activation [10] 49.5%

Cc1ccc(-n2cccn2)c(CN2CCCC(C(=O)c3ccc4c(c3)OCO4)C2)c1 (stereo unspecified)
inactive: outcome [1] | outcome [2] | outcome [3] | outcome [4] | outcome [6] | outcome [7] | outcome [8] | outcome [10] | outcome [11] | outcome [12] | outcome [14] | outcome [15] | outcome [16]
active: inhibition [5] 53% | inhibition [9] 28% | inhibition [13] 38%

Cc1cc(/C=C2/C(=N)N3C(=NC2=O)SN=C3S(C)(=O)=O)c(C)n1-c1ccccc1F
inactive: outcome [1] | outcome [2] | outcome [3] | outcome [4] | outcome [5] | outcome [6] | outcome [7] | outcome [8] | outcome [9] | outcome [10] | outcome [11] | outcome [12] | outcome [13] | outcome [14] | outcome [15] | outcome [16]

NC(=O)c1nsc(C(=O)N(Cc2ccccc2F)C(C(=O)NCC2CCCO2)c2ccc(F)cc2)c1N (stereo unspecified)
inactive: outcome [1] | outcome [2] | outcome [3] | outcome [4] | outcome [7] | outcome [8] | outcome [9] | outcome [10] | outcome [11] | outcome [12] | outcome [14] | outcome [15] | outcome [16]
active: inhibition [5] 93% | inhibition [6] 50% | inhibition [13] 26.4%

CNC(=O)COc1ccc2oc3c(c2c1)CCCC3
active: inhibition [5] 74% | inhibition [6] 49% | inhibition [13] 31.4%
inactive: outcome [1] | outcome [2] | outcome [3] | outcome [4] | outcome [7] | outcome [8] | outcome [9] | outcome [10] | outcome [11] | outcome [12] | outcome [14] | outcome [15] | outcome [16]

COC(=O)CSc1nnc(-c2sc3cc(OC)ccc3c2Cl)n1C
active: inhibition [5] 95% | inhibition [6] 59%
inactive: outcome [1] | outcome [2] | outcome [3] | outcome [4] | outcome [7] | outcome [8] | outcome [9] | outcome [10] | outcome [11] | outcome [12] | outcome [13] | outcome [14] | outcome [15] | outcome [16]

Cc1c(CN2CCC(n3nccc3NC(=O)CCc3ccccc3)CC2)cnn1C
active: inhibition [5] 94% | inhibition [6] 68%
inactive: outcome [1] | outcome [2] | outcome [3] | outcome [4] | outcome [7] | outcome [8] | outcome [9] | outcome [10] | outcome [11] | outcome [12] | outcome [13] | outcome [14] | outcome [15] | outcome [16]

Oc1ccc(Nc2nc(N3CCCC3)c3ccccc3n2)cc1
active: inhibition [5] 95% | inhibition [9] 39.5% | inhibition [13] 36.8%
inactive: outcome [1] | outcome [2] | outcome [3] | outcome [4] | outcome [6] | outcome [7] | outcome [8] | outcome [10] | outcome [11] | outcome [12] | outcome [14] | outcome [15] | outcome [16]

COc1cc(CN(C)CC2CCCN(CCc3ccccc3F)C2)cc(Cl)c1OC (stereo unspecified)
inactive: outcome [1] | outcome [2] | outcome [3] | outcome [4] | outcome [6] | outcome [7] | outcome [8] | outcome [9] | outcome [10] | outcome [11] | outcome [12] | outcome [14] | outcome [15] | outcome [16]
active: inhibition [5] 93% | inhibition [13] 0.1%

Brc1cc2c(cc1COc1ccc(-c3nn[nH]n3)cc1)OCO2
inactive: outcome [1] | outcome [2] | outcome [3] | outcome [4] | outcome [6] | outcome [7] | outcome [8] | outcome [9] | outcome [10] | outcome [11] | outcome [12] | outcome [14] | outcome [15] | outcome [16]
active: inhibition [5] 89% | inhibition [13] 35.1%
